Results filed as inconclusive are left out. Calls of active or inactive are those of the source. Calls follow the shape of the dose curve; as a rule, active = well fitted inhibition curve with a large enough effect; inconclusive = small, poorly fitted or top-dose-only effect; inactive = flat fitted curve, though single readings scatter.
Key:
Experiment in all cases: Cytotoxic Profiling of Annotated Libraries Using Quantitative High-Throughput Screening (AID 1296008); also: nearly all actives have a fitted effect of over 60% in size
Conditions in all cases: Five cell lines viability, CellTiter-Glo ATP luminescence, 48-72 h; max response: stronger effect = lower value
CRL-7250 = system: CRL-7250
Method in brief: (§1)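 Cytotoxicity was measured as CellTiter-Glo ATP luminescence, read after 10 min at room temperature. Compound treatment of the cells lasted 48 or 72 hr at 37 degrees Celsius in a qHTS format.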

HaCat = system: HaCat
Method in brief: as §1

KB-3-1 = system: KB-3-1
Method in brief: as §1

NIH3T3 = system: NIH3T3
Method in brief: as §1

Measured: max response
% is scaled to controls: 0 for no effect and ±100 for the full control effect.

CC1CCC23COC(=O)C2=CC(O)CC3C1(C)CCc1ccoc1 (stereo not given)
inactive: CRL-7250 1.42% | HaCat -3.63% | KB-3-1 -2.5% | NIH3T3 -7.2%

COc1cc2c(cc1O)CC(O)(CO)C(CO)C2c1ccc(OC2OC(CO)C(O)C(O)C2O)c(OC)c1 (stereo not given)
inactive: CRL-7250 | HaCat | KB-3-1 | NIH3T3

C=C1CC[C@H]2[C@@](C)(CCC(O)[C@@]2(C)CO)[C@@H]1/C=C/C(=C\C(=O)O)C(=O)O (stereo not given in full)
inactive: CRL-7250 -1.65% | HaCat | KB-3-1 | NIH3T3 -1.97%

O=C(Nc1ccc(N2CCC(C(=O)N3CCOCC3)CC2)cc1)c1cnc(Oc2ccccc2)nc1
inactive: CRL-7250 -3.51% | HaCat | KB-3-1 -6.22% | NIH3T3 -17.6%

O=C(c1ccc(Cl)c([N+](=O)[O-])c1)N1CCN(c2ccccc2F)CC1
inactive: CRL-7250 -5.45% | HaCat | KB-3-1 | NIH3T3

O=C(Nc1ccccc1)Nc1ccc(-c2ccc(C(=O)C3CCCC3C(=O)O)cc2)cc1 (stereo not given)
inactive: CRL-7250 -3.37% | HaCat | KB-3-1 | NIH3T3

COc1cc(O)c2c(c1)C1(OC2=O)C(C)=CC(=O)C1O (stereo not given)
inactive: CRL-7250 | HaCat | KB-3-1 7.65% | NIH3T3 4.25%

CC1(C)CC(NC(=O)C(=O)Nc2ccc(Cl)cc2)CC(C)(C)N1
inactive: CRL-7250 -5.64% | HaCat | KB-3-1 4.82% | NIH3T3

CC/C=C/C(O)C(O)C1=C(C)C(=O)C2(O1)C(=O)NC(OC)(C(=O)c1ccccc1)C2O (stereo not given)
inactive: CRL-7250 0.865% | HaCat -3.32% | KB-3-1 | NIH3T3

OC[C@H]1O[C@@H](OCc2ccccc2)[C@H](O[C@@H]2OC[C@@H](O)[C@H](O)[C@H]2O)[C@@H](O)[C@@H]1O
inactive: CRL-7250 | HaCat | KB-3-1 | NIH3T3

O=C(NCCN1CCCC1)c1cc(-c2ccc(CN3CCOCC3)cc2)nc2ccc(F)cc12
inactive: CRL-7250 3.26% | HaCat | KB-3-1 | NIH3T3 1.71%

C=C(C)[C@@H]1CC[C@]2(C(=O)O)CC[C@]3(C)C(CCC4[C@]5(C)C(CC[C@]43C)C(C)(C)[C@@H](O)[C@@H]5C(=O)O)C12 (stereo not given in full)
inactive: CRL-7250 | HaCat | KB-3-1 | NIH3T3

COc1ccc(-c2ccn(CC[C@](C)(C(=O)NO)S(C)(=O)=O)c(=O)c2)c(F)c1
inactive: CRL-7250 2.02% | HaCat | KB-3-1 | NIH3T3 3.1%

CC1(C)CC[C@]2(C(=O)O[C@@H]3O[C@H](CO)[C@@H](O)[C@H](O)[C@H]3O)CC[C@]3(C)C(=CCC4[C@@]5(C)C[C@H](O)[C@H](O[C@@H]6OC[C@@H](O)[C@H](O)[C@H]6O)[C@@](C)(CO)C5CC[C@]43C)C2C1 (stereo not given in full)
inactive: CRL-7250 -3.53% | HaCat | KB-3-1 9.53% | NIH3T3

COCc1c(O)c(C(=O)O)c(C)c2c1OC(=O)c1c(C)cc(O)c(CO)c1O2
inactive: CRL-7250 0.001% | HaCat | KB-3-1 | NIH3T3

On1ncc(C2CCNCC2)c1-c1cccc(-c2ccccc2)c1
inactive: CRL-7250 | HaCat | KB-3-1 8.99% | NIH3T3 1.04%

COc1cc(C(=O)OC[C@@]2(O)CO[C@@H](O[C@H]3[C@H](Oc4ccc(O)cc4)O[C@H](CO)[C@@H](O)[C@@H]3O)[C@@H]2O)cc(OC)c1O
inactive: CRL-7250 | HaCat | KB-3-1 -0.593% | NIH3T3 -1.11%

C/C(=C/CO)CC[C@H]1[C@]2(C)C[C@H](O)CC(C)(C)[C@H]2CC[C@]1(C)O
inactive: CRL-7250 -3.5% | HaCat | KB-3-1 3.57% | NIH3T3 3.86%

CC1(C)CC[C@]2(C(=O)O[C@@H]3O[C@H](CO)[C@@H](O)[C@H](O)[C@H]3O)CC[C@]3(C)C(=CCC4[C@@]5(C)CC[C@H](OC6OC(C(=O)O)C(OC7OC(CO)C(O)C(O)C7O)C(O)C6O)C(C)(C)C5CC[C@]43C)C2C1 (stereo not given in full)
inactive: CRL-7250 0.724% | HaCat | KB-3-1 | NIH3T3

Cc1cn(C[C@H](N)C(=O)O)c(=O)n(Cc2ccsc2C(=O)O)c1=O
inactive: CRL-7250 -3.54% | HaCat | KB-3-1 | NIH3T3 4.32%

COc1c2c(c(C)c3c1C(=O)OC3)OC1(C)CC(O)C34OC(OC)(CCC3(C)C1C2)OC4(C)CO (stereo not given)
inactive: CRL-7250 | HaCat 2.59% | KB-3-1 | NIH3T3

O=C(/C=C/N1C[C@@H]2C[C@@H]1CN2c1ccccn1)c1ccccc1O
inactive: CRL-7250 | HaCat 3.55% | KB-3-1 | NIH3T3

COc1ccc(C2COc3cc(O)ccc3C2)c(O)c1OC (stereo not given)
inactive: CRL-7250 | HaCat | KB-3-1 1.88% | NIH3T3 -7.34%

CCCC(=O)Nc1cccc(NC(=O)c2ccccc2Br)c1
inactive: CRL-7250 | HaCat | KB-3-1 8.7% | NIH3T3 3.78%

O=C(CCc1ccccc1)c1c(O)c([C@@H]2O[C@H](CO)[C@@H](O)[C@H](O)[C@H]2O)c(O)c([C@@H]2O[C@H](CO)[C@@H](O)[C@H](O)[C@H]2O)c1O
inactive: CRL-7250 -8.34% | HaCat 3.51% | KB-3-1 8.16% | NIH3T3
